In PubChem BioAssay AID743314 (Broad Institute, 2014) one finds outcome and activity change, negative = inhibition data, which are given here for 36 molecules.

Potency and affinity values are given separately. Inconclusive results are not listed. Entries that show only a call come without a potency. Calls of active or inactive are those of the source.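 How the source made its calls: active means fitted half-maximal concentration no higher than twice the top tested dose, in every repeat run; inconclusive means repeat runs disagree, poor fit, or flat partial inhibition; inactive means the rest.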

Endoplasmic reticulum aminopeptidase 1 (Homo sapiens), sequence (Q9NZ08 whole entry, looked up): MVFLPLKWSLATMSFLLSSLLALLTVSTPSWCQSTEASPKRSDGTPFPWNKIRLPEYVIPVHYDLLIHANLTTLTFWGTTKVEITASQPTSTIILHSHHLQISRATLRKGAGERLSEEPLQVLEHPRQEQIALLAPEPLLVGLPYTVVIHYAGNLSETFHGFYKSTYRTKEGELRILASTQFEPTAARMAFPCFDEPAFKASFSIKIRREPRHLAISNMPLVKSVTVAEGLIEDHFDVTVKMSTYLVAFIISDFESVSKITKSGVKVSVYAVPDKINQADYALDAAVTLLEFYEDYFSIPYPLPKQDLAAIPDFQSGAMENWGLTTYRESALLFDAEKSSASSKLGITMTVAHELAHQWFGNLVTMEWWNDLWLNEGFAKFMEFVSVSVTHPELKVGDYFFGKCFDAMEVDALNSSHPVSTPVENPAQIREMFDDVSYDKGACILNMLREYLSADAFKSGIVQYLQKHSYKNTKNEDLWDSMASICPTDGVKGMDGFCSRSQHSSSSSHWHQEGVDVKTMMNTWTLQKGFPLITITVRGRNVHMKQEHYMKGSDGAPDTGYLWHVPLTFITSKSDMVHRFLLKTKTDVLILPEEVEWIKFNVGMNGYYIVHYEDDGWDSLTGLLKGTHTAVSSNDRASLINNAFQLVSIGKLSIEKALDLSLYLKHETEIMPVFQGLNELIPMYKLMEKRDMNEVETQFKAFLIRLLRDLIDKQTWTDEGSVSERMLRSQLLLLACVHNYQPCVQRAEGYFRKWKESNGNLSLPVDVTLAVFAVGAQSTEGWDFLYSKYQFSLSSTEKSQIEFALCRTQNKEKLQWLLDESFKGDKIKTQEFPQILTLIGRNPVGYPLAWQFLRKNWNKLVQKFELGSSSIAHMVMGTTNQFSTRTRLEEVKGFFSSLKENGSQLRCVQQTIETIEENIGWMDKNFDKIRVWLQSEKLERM

The assay addresses Endoplasmic reticulum aminopeptidase 1 (Homo sapiens) (UniProt Q9NZ08). Description: inhibition of human ERAP1 enzyme activity – biochemical, cherry-pick, set 2, plate reader, dose response (AID 743314). As to conditions: Recombinant ERAP1, Leu-AMC fluorescence, 60 min; series mostly up to 11 µM.
For the molecule `C[C@H]1CN([C@@H](C)CO)C(=O)c2cccc(NC(=O)Nc3ccc(C(F)(F)F)cc3)c2O[C@H]1CN(C)C`, the result was inactive.
`CCCC#Cc1ccc(CC[C@H]2O[C@H]3CC[C@H](CO)O[C@H]3C[C@@H]2NC(=O)CN2CCOCC2)cc1`: the outcome was inactive.
The same measure, in the same setting: as for `CN1CCN(S(=O)(=O)c2ccc(C3CCCCC3)cc2)CC1`, the entry is “inactive”; as for `Cc1ccc(CN2C(=O)CCC2C(=O)NCCN2CCN(c3cccc(Cl)c3)CC2)cc1` (stereo unspecified), “inactive”; as for `CC(=O)NC(CC(=O)NCCOc1ccccc1F)c1ccccc1` (stereo unspecified), “inactive”.
Turning to `COc1ccc(CNCc2c(O)c(Cl)cc3c(C)c(C)c(=O)oc23)c(OC)c1`, the result was inactive.
On to `Cc1ccc(OCC(=O)Nc2ccc(S(=O)(=O)N(C)C3CCN(C)CC3)cc2)c(C)c1`, for which the result was inactive.
In the case of `Cc1cc(C)n2nc(C(=O)Nc3ccc(N4CCOCC4)cc3)nc2n1`, the result was inactive.
On to `COc1ccc2c3c([nH]c2c1)[C@@H](CO)N(Cc1cc(F)ccc1F)CC31CN(C(=O)CN(C)C)C1`, for which the outcome was inactive.
`CCc1ccc(NS(=O)(=O)c2ccc(C)c(C(=O)N3CCOCC3)c2)cc1`: the result was inactive.
Regarding `C[C@H](CO)N1C[C@H](C)[C@H](CN(C)Cc2ccc(C(=O)O)cc2)Oc2c(NC(=O)Nc3ccccc3)cccc2C1=O`, the result was inactive.
Same read-out and setting: as for `C[C@H]1CCCCO[C@@H](CN(C)C)[C@@H](C)CN([C@@H](C)CO)C(=O)c2cc(NS(=O)(=O)c3ccc(Cl)cc3)ccc2O1`, the entry is “inactive”.
`CCCCCn1c(=NC(=O)c2ccco2)c(C(=O)OCC)cc2c(=O)n3ccccc3nc21`: the result was inactive.
Consider `Cn1cnc(C(=O)N2CCN(C(=O)OC(C)(C)C)CC2)c1C(=O)N1CCN(C(=O)OC(C)(C)C)CC1`, for which the outcome was inactive.
Turning to `O=C(NCc1ccccc1Cl)c1cc(=O)[nH]c2ccccc12`, the result was inactive.
On to `COc1ccc(CN(C)C[C@H]2OCCCC[C@H](C)Oc3ccc(NC(=O)Nc4ccc(F)cc4)cc3C(=O)N([C@@H](C)CO)C[C@@H]2C)cc1`, for which the outcome was inactive.
With `C[C@H](CO)N1C[C@H](C)[C@@H](CN(C)Cc2ccc(C(=O)O)cc2)OCCCC[C@H](C)Oc2ccc(NC(=O)Nc3ccccc3)cc2C1=O`, the result was inactive.
With `CN1CCN(S(=O)(=O)c2cccc(C(=O)Nc3cc(Cl)ccc3N3CCOCC3)c2)CC1`, the outcome was inactive.
On to `N#Cc1ccccc1OCC(=O)OCC(=O)c1ccc2c(c1)NC(=O)CO2`, for which the result was inactive.
On the same count and under the same terms, as for `CC(C)NC(=O)C1C(c2ccc(C(F)(F)F)cc2)=Nc2ccccc2N1C(=O)c1ccco1` (stereo unspecified), the entry is “inactive”; as for `O=C(CSc1nc2ccccc2c(=O)n1-c1ccccc1)NCC1CCCO1` (stereo unspecified), “inactive”.
As for `COc1ccccc1-c1cccc(-c2nc(C(=O)Nc3nccs3)cc3c2[C@@H](CCO)N(C(=O)CC2CC2)C3)c1`, the outcome was inactive.
On to `COc1ccc(CN(C)C[C@H]2Oc3c(NC(=O)NC4CCCCC4)cccc3C(=O)N([C@@H](C)CO)C[C@H]2C)cc1`, for which the outcome was inactive.
With `C[C@H](CO)N1C[C@H](C)[C@H](CN(C)CC2CCCCC2)Oc2ncc(-c3ccc(F)cc3)cc2C1=O`, the outcome was inactive.
On to `Cc1cc(C)cc(N2CC(c3nc4ccccc4n3C)CC2=O)c1` (stereo unspecified), for which the outcome was inactive.
On to `CN1c2ccc(-c3ccccc3)cc2[C@H]2[C@H](CCN2C(=O)c2ccccc2)[C@@H]1CO`, for which the result was inactive.
For `CCCCCCc1c(C)c2ccc(OCC(=O)N[C@@H](Cc3ccccc3)C(=O)O)cc2oc1=O`, the outcome was inactive.
For the molecule `Cc1cc(C)n2nc(C(=O)N3CCN(c4ccc([N+](=O)[O-])cc4)CC3)nc2n1`, the outcome was inactive.
With `C[C@H](CO)N1C[C@H](C)[C@@H](CN(C)C(=O)Nc2ccccc2)Oc2ccc(NC(=O)c3ccncc3)cc2C1=O`, the outcome was inactive.
Take `O=C(O)c1ccc(N2N=C(c3ccccc3)CC2c2ccccc2)cc1` (stereo unspecified): the activity change, negative = inhibition was -7.44% [at 2.6 µM] (inactive).
As to `COc1ccc(C(=O)O)cc1S(=O)(=O)Nc1cc(C(F)(F)F)ccc1N1CCCCC1`, the activity change, negative = inhibition was 239% [at 2.6 µM] (inactive).
Consider `c1ccc(Nc2nc(NCC3CCCO3)c3ccccc3n2)cc1` (stereo unspecified), for which the outcome was inactive.
On the same count and under the same terms, as for `C[C@@H]1CN([C@@H](C)CO)C(=O)c2cc(NS(=O)(=O)c3ccc(Cl)cc3)ccc2O[C@@H](C)CCCCO[C@@H]1CN(C)C`, the entry is “inactive”.
Take `C[C@H](CO)N1C[C@H](C)[C@H](CN(C)S(=O)(=O)c2ccccc2)Oc2ccc(NC(=O)CCN3CCOCC3)cc2C1=O`: the outcome was inactive.
On the same count and under the same terms, as for `CCOC(=O)c1c(NC(=O)COC(=O)CCNS(=O)(=O)c2ccccc2)sc(C(=O)NC)c1C`, the entry is “inactive”; as for `Cc1cccc(C)c1NC(=O)CSc1nnc(NC(=O)c2ccccc2C(=O)O)s1`, “inactive”.
